# Test results published in PubChem BioAssay.
# Calls of active or inactive are those of the source.
# Key:
# Albumin (Bos taurus) = Albumin (Bos taurus) (UniProt P02769); assay: bovine serum albumin binders on microarray, profiling panel, artefact control for SMM control protein annotation, biochemical, small-molecule microarray, Alexa647 label, 635/667 nm fluorescence (AID 1118); settings: BSA-A647 binding, fluorescence 635 nm, higher = more signal;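 also: score merges 667 nm emission intensity and signal-to-noise per printed compound spot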
# Sequence of Albumin (Bos taurus) (P02769 whole entry, looked up): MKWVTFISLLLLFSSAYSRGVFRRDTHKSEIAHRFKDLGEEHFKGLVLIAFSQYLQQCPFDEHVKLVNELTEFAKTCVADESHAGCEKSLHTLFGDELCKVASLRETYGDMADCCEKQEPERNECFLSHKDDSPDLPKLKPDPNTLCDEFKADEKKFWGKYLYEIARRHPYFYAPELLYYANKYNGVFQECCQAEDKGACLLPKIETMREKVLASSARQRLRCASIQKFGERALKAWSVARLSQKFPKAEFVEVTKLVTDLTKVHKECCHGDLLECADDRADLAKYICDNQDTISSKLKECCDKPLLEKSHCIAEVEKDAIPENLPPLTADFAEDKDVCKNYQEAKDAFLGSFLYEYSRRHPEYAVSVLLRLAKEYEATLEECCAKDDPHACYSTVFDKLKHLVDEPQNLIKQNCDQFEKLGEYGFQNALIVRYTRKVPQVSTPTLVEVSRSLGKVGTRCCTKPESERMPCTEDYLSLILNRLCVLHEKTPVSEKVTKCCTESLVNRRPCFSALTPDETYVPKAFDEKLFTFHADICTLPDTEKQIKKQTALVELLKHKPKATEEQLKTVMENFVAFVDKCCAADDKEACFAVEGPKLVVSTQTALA
# [1] = small-molecule microarray binders of probe aXIP, primary screen, biochemical, NeuroSMM set, 635/667 nm fluorescence (AID 1119); settings: higher = more signal, called active from +8 up or from −8 down;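 also: probe is the protein aXip251-270 applied at 1 µg/mL to compound-printed slides; binding of probe to printed compounds measured as 667 nm fluorescence plus signal to noise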
# [2] = small-molecule binders of probe aNOTCH3, primary screen, biochemical, small-molecule microarray, 635/667 nm fluorescence (AID 1120); settings: higher = more signal;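 also: probe is a biotin-tagged antibody raised against NOTCH3 rather than NOTCH3 protein; score merges spot fluorescence near 667 nm with spot signal to noise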
# [3] = small-molecule binders of probe aNOTCH2, primary screen, biochemical, small-molecule microarray, 635/667 nm fluorescence (AID 1121); settings: higher = more signal;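 also: score merges feature fluorescence read at 667 nm with its signal to noise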
# [4] = molecular target: Carbonic anhydrase 2 (Homo sapiens) (UniProt P00918); assay: CAII small-molecule binders, profiling panel, biochemical, small-molecule microarray, Alexa647-labelled CAII (AID 1122); settings: CAII-A647 binding fluorescence, higher = more signal
# [5] = COS7 lysate on small-molecule microarray, probe aHis, 635 nm (AID 1123); settings: COS7 cell lysate, fluorescence, higher = more signal;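 also: z-score combines 667nm fluorescence intensity with signal-to-noise per printed compound spot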
# [6] = compound binding in COS7 lysate, probe aLAP1, primary screen, cell lysate, small-molecule microarray (AID 1124); settings: probe aLAP1, fluorescence, higher = more signal;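 also: lysate comes from COS7 cells expressing LAP1 and is applied at 0.3 µg/mL; score merges spot fluorescence near 667 nm with signal-to-noise over triplicate slides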
# Sam68 (KHDRBS1) = assay: Sam68 small-molecule binders, primary screen, biochemical, small-molecule microarray, 635 nm fluorescence (AID 1125); settings: small-molecule microarray binding, higher = more signal;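 also: score merges 667 nm channel intensity with signal to noise over triplicate slides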
# [7] = system: Chordin-like protein 2 (CHRDL2); assay: CHRDL2 small-molecule binders, primary screen, biochemical, small-molecule microarray, 635 nm fluorescence (AID 1126); settings: small-molecule microarray binding, fluorescence 635 nm; higher = more signal;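 also: printed compound slides probed with Chrdl2 protein at 4 µg/mL for 1 h at 4 C; score merges 667 nm emission intensity with signal to noise over three replicate slides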
# [8] = molecular target: Concanavalin-A (Canavalia ensiformis) (UniProt P02866); assay: ConA small-molecule binders, primary screen, artefact control for SMM control protein annotation, biochemical, small-molecule microarray, Alexa647 label, 635 nm (AID 1127); settings: ConA-A647 binding fluorescence, higher = more signal;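 also: z combines 667 nm emission intensity with signal-to-noise across three replicate slides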
# Sequence of Concanavalin-A (Canavalia ensiformis) (P02866 whole entry, looked up): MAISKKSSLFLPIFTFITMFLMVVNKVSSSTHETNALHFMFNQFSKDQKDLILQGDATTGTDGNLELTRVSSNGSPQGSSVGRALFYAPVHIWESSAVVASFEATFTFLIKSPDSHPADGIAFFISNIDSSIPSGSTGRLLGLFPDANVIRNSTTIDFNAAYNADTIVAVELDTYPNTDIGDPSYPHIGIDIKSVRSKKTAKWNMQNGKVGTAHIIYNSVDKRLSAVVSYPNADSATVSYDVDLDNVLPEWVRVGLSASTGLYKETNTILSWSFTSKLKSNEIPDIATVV
# [9] = anti-His antibody binders, primary screen, artefact control for SMM control protein annotation, biochemical, small-molecule microarray, 635 nm fluorescence (AID 1128); settings: anti-His Alexa647 antibody binding, higher = more signal;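 also: score merges feature fluorescence with signal-to-noise for each printed compound spot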
# [10] = system: Human papillomavirus type 1a E7 protein (residues 1-88); assay: HPV1a E7 small-molecule binders, primary screen, biochemical, small-molecule microarray, residues 1-88, 635 nm (AID 1129); settings: small-molecule microarray binding, fluorescence 635 nm; higher = more signal
# [11] = molecular target: Focal adhesion kinase 1 (Homo sapiens) (UniProt Q05397); assay: small-molecule microarray binders of FAK, primary screen, biochemical, 635/667 nm fluorescence, BSA, DTT (AID 1130); settings: PTK2 binding, 635 nm fluorescence, higher = more signal;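 also: composite of spot emission at 667 nm and signal to noise over triplicate slides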
# Sequence of Focal adhesion kinase 1 (Homo sapiens) (Q05397 whole entry, looked up): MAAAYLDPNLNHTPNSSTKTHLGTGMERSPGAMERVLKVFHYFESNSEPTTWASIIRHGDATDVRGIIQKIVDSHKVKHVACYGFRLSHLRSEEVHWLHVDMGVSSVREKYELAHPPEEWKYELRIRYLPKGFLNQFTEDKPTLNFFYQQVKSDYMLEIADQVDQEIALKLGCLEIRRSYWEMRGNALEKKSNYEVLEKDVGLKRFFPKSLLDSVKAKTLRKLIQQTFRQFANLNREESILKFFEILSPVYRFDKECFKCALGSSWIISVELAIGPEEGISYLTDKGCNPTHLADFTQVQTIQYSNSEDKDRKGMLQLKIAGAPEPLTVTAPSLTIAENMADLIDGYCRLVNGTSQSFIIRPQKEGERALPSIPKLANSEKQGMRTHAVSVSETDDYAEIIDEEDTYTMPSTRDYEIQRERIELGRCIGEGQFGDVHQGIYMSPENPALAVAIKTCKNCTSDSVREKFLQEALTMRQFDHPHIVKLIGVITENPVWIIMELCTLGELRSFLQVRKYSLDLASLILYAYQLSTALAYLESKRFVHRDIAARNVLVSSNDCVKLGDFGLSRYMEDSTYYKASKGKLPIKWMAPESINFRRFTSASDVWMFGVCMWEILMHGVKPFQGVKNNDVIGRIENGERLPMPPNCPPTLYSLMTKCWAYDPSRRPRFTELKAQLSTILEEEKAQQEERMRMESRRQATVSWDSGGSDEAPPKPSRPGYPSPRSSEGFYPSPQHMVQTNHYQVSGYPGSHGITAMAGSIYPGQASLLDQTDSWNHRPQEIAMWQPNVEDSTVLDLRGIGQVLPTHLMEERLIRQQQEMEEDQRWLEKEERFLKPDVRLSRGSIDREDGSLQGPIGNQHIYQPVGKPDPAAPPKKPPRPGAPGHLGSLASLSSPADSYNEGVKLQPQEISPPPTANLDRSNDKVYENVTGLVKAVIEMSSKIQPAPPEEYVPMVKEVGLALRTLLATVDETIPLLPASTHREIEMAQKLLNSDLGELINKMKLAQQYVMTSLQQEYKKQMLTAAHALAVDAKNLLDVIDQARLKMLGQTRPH
# [12] = system: Fibrinogen (Alexa647-labelled); assay: fibrinogen binders on compound microarrays, profiling panel, artefact control for SMM control-protein annotation, biochemical, small-molecule microarray, 635/667 nm fluorescence (AID 1131); settings: fibrinogen-A647 binding fluorescence, higher = more signal;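 also: z-score merges 667 nm fluorescence with per-spot signal-to-noise over triplicate slides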
# [13] = molecular target: Follistatin (Homo sapiens) (UniProt P19883); assay: follistatin binders on small-molecule microarrays, primary screen, biochemical, small-molecule microarray, 635/667 nm fluorescence (AID 1132); settings: FST binding, 635 nm fluorescence, higher = more signal
# Sequence of Follistatin (Homo sapiens) (P19883 whole entry, looked up): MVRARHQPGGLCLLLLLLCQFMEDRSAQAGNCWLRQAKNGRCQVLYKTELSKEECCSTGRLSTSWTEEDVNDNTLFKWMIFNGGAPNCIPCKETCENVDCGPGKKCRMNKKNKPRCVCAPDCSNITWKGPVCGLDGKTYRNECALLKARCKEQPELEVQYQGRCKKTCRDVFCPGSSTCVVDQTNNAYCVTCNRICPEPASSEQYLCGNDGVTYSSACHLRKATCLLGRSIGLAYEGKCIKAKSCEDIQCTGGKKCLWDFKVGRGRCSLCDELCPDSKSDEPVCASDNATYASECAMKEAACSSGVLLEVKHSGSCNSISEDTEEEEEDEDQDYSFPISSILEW
# [14] = molecular target: Fibroblast growth factor 2 (Homo sapiens) (UniProt P09038); assay: FGF2 binders on small-molecule microarrays, primary screen, biochemical, small-molecule microarray, 635/667 nm fluorescence (AID 1133); settings: small-molecule microarray binding, FGF2, fluorescence 635/667; higher = more signal
# Sequence of Fibroblast growth factor 2 (Homo sapiens) (P09038 whole entry, looked up): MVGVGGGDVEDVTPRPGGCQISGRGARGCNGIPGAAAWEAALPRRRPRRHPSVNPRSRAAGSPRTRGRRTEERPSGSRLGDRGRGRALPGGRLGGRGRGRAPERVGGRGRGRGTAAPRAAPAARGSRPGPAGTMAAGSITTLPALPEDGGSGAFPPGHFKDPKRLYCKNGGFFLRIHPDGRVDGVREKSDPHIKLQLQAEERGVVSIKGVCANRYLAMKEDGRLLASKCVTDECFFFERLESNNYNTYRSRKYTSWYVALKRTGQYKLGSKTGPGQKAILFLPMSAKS
# [15] = mitochondrial membrane potential change in A549 cells, profiling panel, cell-based, JC-1 fluorescence, basal, 24 h, 100 nL (AID 1138); settings: higher = more signal;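 also: A549 lung adenocarcinoma cells under basal conditions with no added stimulus; test concentration not given here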
# Lefty1 = Lefty1 binders on small-molecule microarrays, primary screen, biochemical, small-molecule microarray, 635/667 nm fluorescence (AID 1139); settings: small-molecule microarray binding, fluorescence 635/667; higher = more signal
# [16] = system: wheat germ agglutinin (Triticum aestivum), Alexa647-labelled; assay: wheat germ agglutinin binders on compound microarrays, profiling panel, artefact control for SMM control-protein annotation, biochemical, small-molecule microarray, 635/667 nm fluorescence (AID 1140); settings: WGA-A647 binding, 635 nm fluorescence, higher = more signal;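 also: score merges 667 nm feature emission with signal to noise over triplicate slides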
# [17] = molecular target: Luciferin 4-monooxygenase (Photinus pyralis) (UniProt P08659); assay: firefly luciferase enzyme inhibitors, primary screen, biochemical, luminescence, purified enzyme, 2006 set (AID 1141); settings: SteadyGlo luminescence, 30 min, higher = more signal, called active from +8 up or from −8 down;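 also: cell-free assay with purified firefly luciferase at 100 ng per well in PBS; test concentration not given here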
# Sequence of Luciferin 4-monooxygenase (Photinus pyralis) (P08659 whole entry, looked up): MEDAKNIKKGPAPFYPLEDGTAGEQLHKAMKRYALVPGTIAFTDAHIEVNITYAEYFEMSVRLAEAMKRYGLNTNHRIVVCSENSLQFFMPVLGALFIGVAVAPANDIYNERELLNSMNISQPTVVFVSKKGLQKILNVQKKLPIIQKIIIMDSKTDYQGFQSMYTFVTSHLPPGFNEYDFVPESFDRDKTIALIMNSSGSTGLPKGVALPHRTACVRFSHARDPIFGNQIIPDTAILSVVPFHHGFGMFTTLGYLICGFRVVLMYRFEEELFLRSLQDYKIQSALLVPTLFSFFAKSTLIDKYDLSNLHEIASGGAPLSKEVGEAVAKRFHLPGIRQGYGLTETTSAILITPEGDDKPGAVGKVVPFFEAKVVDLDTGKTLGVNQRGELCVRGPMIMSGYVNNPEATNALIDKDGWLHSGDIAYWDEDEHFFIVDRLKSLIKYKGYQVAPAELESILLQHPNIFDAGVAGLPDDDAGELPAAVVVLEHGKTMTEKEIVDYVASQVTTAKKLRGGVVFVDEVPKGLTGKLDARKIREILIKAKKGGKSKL
Structure (SMILES),composite z-score (Albumin (Bos taurus)),composite Z-score [1],composite z-score [2],composite z-score [3],composite z-score [4],composite z-score [5],composite z-score [6],composite z-score (Sam68 (KHDRBS1)),composite z-score [7],composite z-score [8],composite z-score [9],composite z-score [10],composite z-score [11],composite z-score [12],composite z-score [13],composite z-score [14],z-score [15],composite z-score (Lefty1),composite z-score [16],z-score [17]
COc1ccc(C(O)C2C=CC3C(=O)N(Cc4ccccc4)C(=O)C3N2n2cnnc2)cc1OCc1ccccc1 (stereo not given),0.799,-1.19 (inactive),0.0493,-0.152,0.771,1.5,-0.276,0.953,-0.34,0.681,-0.259,0.48,1.23,0.303,0.319,-0.385,-1.03,0.341,0.194,1.77 (inactive)
CCOC(=O)C1=CC[C@@H](c2ccccc2)N(S(=O)(=O)c2ccc(C)cc2)[C@H]1c1ccccc1C,0.767,-0.663 (inactive),0.183,0.103,0.743,0.838,0.201,0.841,-0.0352,0.705,0.109,0.893,0.0769,0.394,0.74,0.545,1.86,0.384,0.406,2.49 (inactive)
O=C1C[C@@](C(=O)NCC(F)(F)F)(c2ccc([N+](=O)[O-])cc2)[C@@H](c2ccc(CO)cc2I)N1C1CCCCC1,0.365,0.004 (inactive),0.03,-0.0394,0.437,2.22,-0.0164,1.23,0.189,0.676,0.226,1.25,0.466,0.9,1.05,1.26,1.8,0.394,0.834,0.59 (inactive)
CC#CC(=O)Oc1ccccc1C=CC(=O)OCC,-0.138,-0.263 (inactive),0.0035,-0.118,0.358,-0.0224,-0.021,0.82,-0.0448,0.502,0.259,0.69,-0.0142,-0.0002,0.036,0.524,-1.04,0.51,0.0601,1.51 (inactive)
[N-]=[N+]=Nc1ccccc1[C@H]1OC(c2ccc(OCCCO)cc2)=N[C@@]1(CCS(=O)(=O)c1ccccc1)C(N)=O,0.485,0.211 (inactive),0.264,0.113,0.795,1.43,0.469,1.22,0.0869,0.868,2.95,1.22,0.26,0.938,0.794,0.0263,0.118,-0.142,1.21,-6.6 (inactive)
CN(C)CCCCCCNC(=O)[C@@H]1C[C@@H]2C(=O)N[C@@H](Cc3ccccc3)C(=O)N2[C@@H]1c1ccc(O)cc1,-0.0568,0.675 (inactive),0.299,-0.0276,0.425,1.58,-0.453,1.31,1.41,1.21,2.45,1.23,0.303,0.493,1.44,1.63,-1.06,1.67,0.715,0.205 (inactive)
COC(=O)[C@H](Cc1ccccc1)N1CC2=C[C@@H](C3CC3)n3c(=O)n(C)c(=O)n3[C@H]2[C@@H]1[C@@H](O)Cc1ccccc1,0.503,0.133 (inactive),0.0562,-0.115,0.298,0.653,0.0511,1.18,0.162,0.658,0.0823,0.881,0.148,0.588,0.898,0.212,1.58,0.972,0.0263,-0.126 (inactive)
COc1ccc(CCNC(=O)[C@@]2(C)c3ccccc3C(=O)N(C(C)C)[C@H]2c2ccc(CO)cc2)cc1,0.252,0.768 (inactive),-0.0074,-0.151,0.578,0.216,0.591,-0.38,0.397,0.613,1.63,1.19,-0.0743,0.0931,0.674,0.493,0.537,0.826,0.544,-1.19 (inactive)
O=C1C[C@]2(c3ccc([N+](=O)[O-])cc3)C(=O)N(CC(F)(F)F)c3cc(CO)ccc3[C@H]2N1C1CCCCC1,-0.749,-0.0774 (inactive),-0.125,-0.112,-0.634,0.0971,0.206,-0.686,-1.26,-0.546,-1.55,-0.15,0.114,-0.603,-1.13,-0.808,0.673,-1.44,-0.288,-1 (inactive)
Cc1ccc(S[C@]2(C(=O)NC3CC3)CC(=O)N(Cc3ccccc3)[C@@H]2c2ccc(CO)cc2I)cc1,0.596,-0.35 (inactive),-0.209,0.0012,0.742,2.25,0.337,0.0282,-0.682,-0.391,-0.744,-0.0095,-0.557,-0.394,-0.868,-0.131,2.49,-1.86,-0.567,-1.42 (inactive)
COc1ccc([Si](C)(C)[C@@H]2[C@@H](CC(=O)N3CCC[C@H]3CO)O[C@]3(C(=O)N(c4ccccc4)c4ccccc43)[C@H]2C)cc1,0.569,0.723 (inactive),-0.0377,-0.147,0.575,1.12,0.237,1.3,0.553,0.894,0.806,1.22,0.472,0.94,1.1,0.642,-0.228,1.01,0.2,0.659 (inactive)
